From PubChem BioAssay AID1347426 (Functional Genomics Laboratory (NCATS/FGL), 2020)
About 1,400 (4.5%) of roughly 31,000 sequences were called active. This is one part of a sample in which actives are shown more often than they occur.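 The calls were made as follows: active = median seed-adjusted z-score above 1 or below -1; inactive = the rest.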

Assay: Novel Modifiers of Survival Motor Neuron (SMN) Protein: Gene Identification via Genome-wide siRNA Screen
Conditions: HEK293T SMN2-luciferase reporter, siRNA knockdown, 72 h; actives lie on both sides
Source text: Spinal muscular atrophy (SMA) is the most common neuromuscular autosomal recessive disorder and one of the leading genetic causes of infant death. SMA results from mutations inducing loss of function or deletion in the survival of motor neuron-1 gene (SMN1), leading to deficiency of the survival motor neuron (SMN) protein. Although a second nearly identical gene, SMN2, is retained in humans, its expression primarily produces an aberrantly spliced isoform that is largely unstable and quickly degraded. We performed a genome-wide RNAi screen using a cell-based reporter assay to identify genes and pathways that modulate SMN protein stability. The screen identified over 200 genes that led to the greatest increase or decrease in luciferase expression.
Using HEK293T cells stably expressing a luciferase reporter that combines the promoter and splicing based cassettes in tandem with the major portion of the native SMN2 cDNA with luciferase, we performed a genome-wide RNAi screen to identify modulators of SMN protein levels. Luciferase is expressed when full-length SMN protein is generated with luminescence signal proportional to SMN protein levels. Our luciferase-based reporter assay was used to screen Ambion Silencer Select Human Druggable Genome siRNA library (10418 genes, 3 unique siRNAs per gene) using lipid-based reverse transfection.
Briefly, 1 pmol of each siRNA was spotted to a well of a 384-well plate (Corning, Corning, NY) and 20 microL of serum-free DMEM containing […] of Lipofectamine RNAiMax (Life Technologies, Carlsbad, CA) was then added to each well. Transfected cells were maintained at 37 degrees C in 5% CO2 for 72 hours, 20 microL of ONE-Glo Reagent (Promega) was added to wells for luciferase quantification. Raw luminescence reads were normalized to Ambion(R) Silencer(R) Negative Control #2 siRNA, then log10 transformed. A robust statistical measure of median absolute deviation (MAD) to standardize siRNA activities from each screen. Common Seed Analysis was used to help prioritize clean hits as opposed to those appearing to arise from seed based off-target effects. Candidate modulators were defined as the genes having a MAD score greater than 1.0 or less than -1.0.

Row | Sequence | median seed-adjusted z-score
1 | GCAUUAACCCAAUUGCUCUTT against EDNRB | 0.119 (inactive)
2 | CGAUGGACUAAGUAAUAUATT against KPNA4 | 0.457 (inactive)
3 | GAACUUUGUUACUAUCGAATT against PCDH9 | 0.165 (inactive)
4 | GGAGCACAAUAGAUCUGAATT against SEPX1 | -0.0545 (inactive)
5 | AGAGGAAGAUAGAUUUUCUTT against PFDN5 | 0.562 (inactive)
6 | CUUCAGUUCGAAUACAUUUTT against RFC5 | -0.644 (inactive)
7 | UUACUUUCCUAGUAAGCAATT against GNA12 | 0.598 (inactive)
8 | GCCUUGAUCAAGUAACAGATT against PARD6B | 0.315 (inactive)
9 | GAACUUCACUUAGGACAUUTT against ATP6V1G1 | 0.311 (inactive)
10 | CGUGUAUUCUUUCACUAAUTT against MFSD1 | -0.0833 (inactive)
11 | GGAUGAUGUGAACUACAAATT against PTDSS1 | -0.76 (inactive)
12 | GCAUCUUUCUGAGUUCACUTT against SLC22A11 | 0 (inactive)
13 | GAUGAUUCGUUGGUAUCUATT against GRIA2 | -1.02 (active)
14 | CCAUCAACAUCGCCCUGAATT against PLOD1 | 0.481 (inactive)
15 | GUAUGGACACCAUUAGUAATT against DTX3L | 0.0785 (inactive)
16 | GGGAGAUUCUCCAACUAAATT against SR140 | 1.16 (active)
17 | CAAUCACCGCUGUGGUAAATT against UCP1 | -0.0744 (inactive)
18 | CUCACAUAAUCAUAAUAGATT against ZNF41 | 0.342 (inactive)
19 | GGAAGCGAAUACUACUAUUTT against ST6GALNAC3 | -0.205 (inactive)
20 | GAGGAACAGGAAUAACAUUTT against GCG | -1.18 (active)
21 | GAAACUUUCAUUACGUAUATT against SNX7 | 0.146 (inactive)
22 | GCACAUCAAGUUCUAUACATT against SLCO2A1 | -0.0778 (inactive)

Row | Sequence | median seed-adjusted z-score
23 | CGGUUGGAGUUGGAUGACATT against TRIB3 | 0.00635 (inactive)
24 | GGCUUUUUGCUACAGAUGATT against OSGEP | 0.0178 (inactive)
25 | GCAUCGACAUGGUUUCCGATT against GABRB3 | 0.0757 (inactive)
26 | GCAUACCUCAGUUCCAAGATT against CDY2A | 0.75 (inactive)
27 | ACGCUGUCCUGGUUCUUCATT against DGAT2L3 | 0.247 (inactive)
28 | CCACCAAUCACGAACCUAATT against IL3RA | -0.951 (inactive)
29 | GGAGCUACUUAAUCGGGAUTT against ANGEL1 | -0.332 (inactive)
30 | CAUCCAUUUGUCUUGCAAATT against GTF2F2 | -1.14 (active)
31 | AGCCUAUGGUCGGAACGAATT against APOBEC3F | -0.315 (inactive)
32 | GGAGUAGAUUUUAGCAUAATT against TNKS2 | 0.0545 (inactive)
33 | GGACGCAGGUUUCUGUUUATT against CHRFAM7A | 0.115 (inactive)
34 | GCUGGGCCGAGUACCUUAATT against PDX1 | 0 (inactive)
35 | CAAUGUUAGGAGUCAGUCATT against ACTL6A | 1.11 (active)
36 | GAAGGAGCAGGAUUACCAATT against TMED4 | -0.895 (inactive)
37 | AGAUUAAGAUGUUCUACGATT against ADI1 | 0.0593 (inactive)
38 | GGAGGAUCCCAUUAUACUATT against LPA | -0.321 (inactive)
39 | GGAGUCUACUUUACCGGUATT against BPIL2 | -0.63 (inactive)
40 | GGACGUGACUUACAUAGUUTT against PRLR | 0.394 (inactive)
41 | CAAGAAAACCAGAAUGGAATT against SERPING1 | -0.244 (inactive)
42 | GACCAGAUAUUUGCCUAUUTT against CYFIP1 | -0.377 (inactive)
43 | GGAAAGAGAUCUACCGCAATT against MYST1 | 0 (inactive)
44 | GCGAUGAGGUGGACUUGUATT against ST3GAL1 | 0.255 (inactive)

Row | Sequence | median seed-adjusted z-score
45 | GGACUAUGCAAAGAAUCUATT against RPS6KB1 | 1.4 (active)
46 | CGAUAUAAGCUCCGAGAGATT against POLR2E | -1.25 (active)
47 | GGUCCAAGCUGAUUACCCUTT against UNC13A | -2.1 (active)
48 | GGAGUACCGGCUAACAAUATT against MORC4 | 0.13 (inactive)
49 | CCAACGAUCUGGACCGUGUTT against MED16 | -0.6 (inactive)
50 | CAUGGACCCUGAUGACAUATT against UROD | 1.11 (active)
51 | CGGAAGCAGUUCCAACUUUTT against AKAP8 | -0.252 (inactive)
52 | GCUUCUGAAAUGAACCGAATT against DDHD2 | 0.447 (inactive)
53 | GGAACGAGAUUGUCAGAUUTT against POLR2B | -4.81 (active)
54 | GGUAUUCCUGUUCAACAAATT against ZNF235 | 0.348 (inactive)
55 | GCAUGUAUCUGCUUGAUAUTT against ODC1 | -1.64 (active)
56 | CAUCCAUGGUUAAGUCAUATT against PTK6 | -0.295 (inactive)
57 | GCAUCUAUGUCAACAAGAUTT against POLR2I | -3.27 (active)
58 | GCCUACUUCAUUCAUCAUATT against KSR1 | 0.0873 (inactive)
59 | CAACCAUGUUCAGUAUAGATT against SPINK9 | 0.392 (inactive)
60 | CAGGCGCCUGAAGUACAUATT against SLC35A2 | 1.06 (active)
61 | GGAAUGUGCUGGUCGGAGATT against TIE1 | 0.0629 (inactive)
62 | GGAAGUACCUGAGUGUGCATT against MTCH1 | 0 (inactive)
63 | CCGGGACAGUGACAUCAUATT against ENDOD1 | -0.138 (inactive)
64 | GCAGAGAUCUUUGUAGUCUTT against FTSJ3 | 0.437 (inactive)
65 | GGAUCCAGCUUUUCCUCGATT against ABCC10 | -1.56 (active)
66 | CGGCAAGAGUGUCCAGUAUTT against RNF5 | -0.0342 (inactive)

Row | Sequence | median seed-adjusted z-score
67 | GGAAACGACCUGUCAAAGATT against PHAX | -0.0716 (inactive)
68 | CCACGCACAUACUAUCAAATT against HIVEP1 | 0.532 (inactive)
69 | GCUUCAUUGUGGACCGGCATT against GALNTL4 | 0 (inactive)
70 | GGUCACCACUUGCAAGCUATT against ANG | -0.481 (inactive)
71 | CAUCAAAACUUGGAGAGCATT against FN3K | -0.508 (inactive)
72 | GGUUUCAAGAUAACCCAAATT against POU2F3 | -1.53 (active)
73 | GACUGAUCCCUCUACUUCATT against SNTG1 | 0.167 (inactive)
74 | CUACGACGGUGAUAUUGGATT against HDAC2 | -1.27 (active)
75 | AGAUUGUAGUUGUGGAUCATT against CDH15 | 0 (inactive)
76 | GGGAGAUCUUCGACUCAUATT against ADRBK1 | 0 (inactive)
77 | GAGAAGAACUCGUACCUCUTT against ZNF783 | 0.284 (inactive)
78 | GCCUGGUUUUGGAUACAAATT against LTA4H | -0.742 (inactive)
79 | CCUUUAACCAGUCUGCACATT against ZNF85 | -1.01 (active)
80 | ACAAGACUCUGGACAUUAATT against DHRS4 | 0.263 (inactive)
81 | GCAUCGACCGGGUUUAUGATT against KARS | -0.152 (inactive)
82 | UGAUCGCCUUGGUGAUUCATT against FOXH1 | 0 (inactive)
83 | GCGACUACCUGUUUCAACATT against PELO | 0.394 (inactive)
84 | GAGUAGCAGGAAAAACGAATT against SNX13 | 0.253 (inactive)
85 | GGAUCAGUAAUAUACCACATT against MTFMT | -0.0119 (inactive)
86 | GGAUGAUAUGGGACCAUAATT against PTPRZ1 | 1.73 (active)
87 | GCAUAACUGUAACAGAGAATT against RPP30 | -0.656 (inactive)
88 | GAUGAUACCAGGCAUAUAATT against USP15 | -0.405 (inactive)

Row | Sequence | median seed-adjusted z-score
89 | CAGGUCAAGUGUUACCGAUTT against ZCCHC13 | -0.297 (inactive)
90 | CAGGAUCUACGAUAAGGUATT against ACSL5 | 0.109 (inactive)
91 | GGAUGGGCAUGUUGAGAGATT against NUDT9 | 0.277 (inactive)
92 | GAGUGUACCUGGAAUGUCUTT against ARNTL2 | 0.102 (inactive)
93 | GGAUAACACUAAGUUUAGATT against SFRS1 | -1.66 (active)
94 | CAGUGUUAGUCAUAUCGUATT against DHX36 | 0.165 (inactive)
95 | GGUACUCGGUGGAAACCAATT against CNKSR3 | 0 (inactive)
96 | GCAAGAUCUUAUCCACAGATT against CIP29 | -1.18 (active)
97 | GGAGAUUCAUUCUAACCAUTT against ADAMTS19 | -0.39 (inactive)
98 | GCAUUACAGUCUGAAUUGATT against PTPDC1 | -0.191 (inactive)
99 | GGAUGAUAUUCUAUCCUUUTT against IPO13 | 0.612 (inactive)
100 | CGAUUCCAGCAGUAGCUCATT against AP3B2 | -2.45 (active)
101 | CUACAAAUCCCUUACCAAUTT against TRDMT1 | 0 (inactive)
102 | GAGCUAUAAUCAGACCUGUTT against ART5 | -0.354 (inactive)
103 | CCAUGGGAAUCCAAUCUGUTT against PTTG1 | -0.459 (inactive)
104 | CUUAGACUGUUUCCACUUATT against PARK2 | 0.146 (inactive)
105 | CCAGCCCACUCAUCUCAUUTT against SNX30 | -0.157 (inactive)
106 | CAGUGGAUAUCUUGACCUATT against LDHA | 0.401 (inactive)
107 | CCCUAUCAAUUUCUAUGGATT against MPP4 | 0.13 (inactive)
108 | GGACAAUAGACUUUAGAGATT against NCALD | 0 (inactive)
